# Screens from PubChem BioAssay.
# The list is not random: actives were taken first. Their share in the collection is about 4.1%.
# TROY signal inh = blocks TROY-dependent signaling in reporter cells | Q293 LMP1-TROYcd NF-kB luciferase reporter, 4 h | inhibition, % at 10 µM | 360,000 compounds, 0.98% hits | AID 1347056;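 active means compounds whose plate-normalised and pattern-corrected inhibition of the luciferase reporter signal at the single screening dose is 50% or more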
# Peg3 prom inh = Peg3 promoter activity inhibition | HeLa PEG-Prom luciferase reporter, luminescence, overnight | inhibition, % at 20 µM | 360,000 compounds, 1.7% hits | AID 588405;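 active means inhibition of at least 50% at 20 µM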
# EBV LMP1 NFkB = Epstein-Barr LMP1 NF-kappaB reporter inhibition; LMP1-induced NF-kappaB luciferase reporter cells, luminescence; inhibition, % at 12.5 µM; 350,000 compounds, 0.69% hits; AID 504558; in the data active means inhibition above about 41%;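 further: 0% = neutral control wells and 100% = reference inhibitor control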
# MITF TRPM1 inh = inhibitors of MITF-driven TRPM1 promoter in melanoma cells. SK-MEL-5 TRPM1 promoter luciferase, 24 h. inhibition, % at 12.5 µM. 330,000 compounds, 0.83% hits. AID 488899;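 active means mean inhibition across replicates of 60% or more, whatever share of single replicates reaches that level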
# TWEAK Fn14 block = blocks TWEAK-Fn14 interaction in a reporter cell assay. TWEAK-stimulated Fn14 reporter cells, luciferase luminescence, 8 h. inhibition, % at 10 µM. 360,000 compounds, 2% hits. AID 1159606; in the data active means inhibition above about 50%
# Shn3 3UTR inh = Schnurri-3 reporter inhibition in Clone20 osteoblasts; Clone20 osteoblast Shn3 3'UTR firefly luciferase, 24 h; inhibition, % at 12.5 µM; 360,000 compounds, 0.52% hits; AID 588674;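 active means mean inhibition of at least 75% with every replicate also reaching 75%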;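 further: 0% = median of neutral control wells and 100% = pilot-screen positive control compound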
# * hit, by the source's call; . = not tested or not shown; ! = repeats disagree.
SMILES,TROY signal inh,Peg3 prom inh,EBV LMP1 NFkB,MITF TRPM1 inh,TWEAK Fn14 block,Shn3 3UTR inh
Cc1ccc(-c2nn(-c3cc(N4CCNCC4)ccc3[N+](=O)[O-])c(=O)c3ccccc23)cc1,-4.0,102.2*,-11.4,46.5,-16.8,28.8
CCOC(=O)c1sc(NC(=O)CN2CCCC2)c(C(=O)OCC)c1C,2.2,0.4,-15.8,7.0,-15.2,27.8
CS(=O)(=O)N1CCc2cc(-c3csc(NC(=O)Cc4ccccc4)n3)ccc21,49.9,5.2,17.4,12.0,57.9*,49.5
CC(C)Nc1ccc(Nc2ccnc3cc4ccccc4cc23)cc1,48.4,108.1*,-142.8,88.0*,-10.7,13.2
Cc1ccc(S(=O)(=O)N(C)c2ccc(OCC(=O)Nc3nc4ccccc4s3)cc2)cc1,24.2,-20.4,9.9,23.9,70.3*,67.4
CCNC(=S)N/N=C/c1ccc(C(=O)O)cc1,-11.3,8.1,2.4,2.7,5.2,-7.0
O=C(CCl)N1CCCC1c1ccc2c(c1)OCCO2 (centres undefined),-3.8,39.8,-30.9,89.8*,24.9,-7.9
Cc1cc(C)c(S(=O)(=O)N2CCN(C(=O)c3cc(=O)[nH]c4ccccc34)CC2)c(C)c1,-4.6,27.8,3.4,4.4,15.3,15.1
Cc1nc(NC(=O)c2ccc([N+](=O)[O-])cc2Cl)sc1C(=O)N(C)C,6.1,-0.3,-6.1,11.3,12.1,-5.3
CCCCCC1C(=O)CCC1CC(=O)OC (centres undefined),-18.0,1.9,0.4,-2.1,-26.2,6.7
O=C(CSc1nnc(Nc2ccccc2)s1)Nc1cccc(S(=O)(=O)N2CCCCC2)c1,-1.7,-48.8,-2.8,-6.4,50.9*,3.3
O=C(N/N=C/c1ccc(O)cc1O)c1ccc(NC(=O)C2CCCCC2)cc1,-5.6,62.2*,2.2,67.3*,-59.1,50.0
O=C(c1cccs1)c1ccc(-c2cccs2)s1,-6.4,-40.9,-14.2,1.0,60.9*,-13.3
CCOc1ccc(N2C(=O)CC(Sc3nc4ccc(OCC)cc4s3)C2=O)cc1 (centres undefined),7.4,-9.7,-11.2,-47.0,-34.3,6.2
O=C(CNC(=O)c1ccccc1F)c1ccccc1,-12.5,-154.2,5.2,-14.5,62.3*,-36.6
O=C(O)CCCc1ccc2c(c1)CCc1ccccc1-2,27.3,4.3,24.0,87.5*,56.2*,15.0
NC(=O)COC(=O)c1cccc2c1-c1ccccc1C2=O,-6.8,19.4,-2.4,-10.6,-7.6,-15.8
COc1ccc(OCCC(=O)Nc2nccs2)cc1,-2.5,-15.4,0.4,-10.0,11.8,-10.6
Cc1cccc(OCC(=O)Nc2nc3ccc([N+](=O)[O-])cc3s2)c1,58.6*,-14.1,4.0,-4.7,1.0,-4.1
CC(=O)Nc1ccc(NC(=O)c2ccc(S(=O)(=O)N(C)c3ccccc3)cc2)cc1,19.7,15.4,-0.5,-1.9,3.4,7.0
COc1cccc2cc(C(=O)NC(C)c3ccccc3)c(=O)oc12 (centres undefined),-18.8,-104.3,11.2,-13.9,-8.1,-29.8
O=C(NC(c1ccc(F)cc1)c1ccc2ccccc2n1)C1CCN(CCOc2ccc(Cl)cc2)CC1 (centres undefined),22.3,95.7*,.,.,6.3,1.5
COc1ccc2c(c1)c(C(C)=O)c(C)n2CCc1ccccc1,27.2,20.1,26.4,16.9,68.6*,16.8
COc1cc2cnc(C3=CCCCC3)cc2cc1OC,-53.8,-68.1,8.5,-18.4,-31.7,-41.8
COCCCN1C(=O)C(CC(=O)NCCCCc2ccccc2)CC(C(=O)N(C(C)C)C(C)C)=C1C (centres undefined),9.0,-6.5,.,.,7.9,7.8
SMILES,TROY signal inh,Peg3 prom inh,EBV LMP1 NFkB,MITF TRPM1 inh,TWEAK Fn14 block,Shn3 3UTR inh
CCC1(CC)C(=O)C2=C3C1[C@H](C(=O)OC)C=C(C(=O)OC)C[C@H]3n1c(=O)n(-c3ccccc3)c(=O)n1[C@H]2C (some centres undefined),-33.1,12.4,1.3,12.0,-15.6,-13.2
C[C@H]1CN([C@@H](C)CO)C(=O)CCCn2cc(nn2)CO[C@@H]1CN(C)C(=O)c1ccncc1,3.2,1.7,-4.6,.,-6.0,-15.8
CC(C)c1ccc(S(=O)(=O)/N=C2/C=C(Sc3ncn[nH]3)C(=O)c3ccccc32)cc1,62.1*,63.7*,-0.7,59.9,92.3*,79.1
CC(C)Oc1cc(F)ccc1-c1cc(C(=O)Nc2cccc(C(F)(F)F)c2)[nH]n1,55.1*,37.7,.,.,70.1*,47.5
Cc1c(CCC(=O)NCCCN2CCCC2=O)c(=O)oc2c(C)c(O)ccc12,-5.9,2.3,-1.5,-8.9,-0.5,22.3
CCOc1ccc2nc(NC(=O)CN3CCC(n4nnc5cc(F)ccc54)CC3)sc2c1,57.5*,4.7,-1.0,8.8,33.1,12.2
CN(C)CCNC(=O)c1cccc2ccc(-c3ccc(-c4ccccc4)cc3)nc12,-66.0,93.4*,-1.6,70.5*,-44.1,-5.3
O=C(O)c1ccc(N/N=C/c2c(F)cccc2Cl)cc1,35.4,34.9,13.5,56.5,95.1*,14.7
COc1ccc(OC)c(/C=N/NC(=O)c2[nH]ncc2Br)c1,-14.5,17.1,.,.,2.0,13.8
CNC(=O)CC1C(=O)N(c2ccc(OC)cc2)C(=S)N1NC(=O)c1cccc(F)c1 (centres undefined),84.2*,68.7*,.,.,-6.6,9.9
CC(=O)OCC(=O)C1(O)CCC2C3CC(F)C4=CC(=O)CCC4(C)C3C(=O)CC21C (centres undefined),-13.8,4.7,0.7,-12.3,-8.0,-3.6
Cc1ccc(CNC(=S)NC2CCC(C(C)(C)C)CC2)cc1 (centres undefined),51.0*,12.8,9.8,-1.0,-15.1,7.6
CN(C)c1cc(Nc2ccc(O)cc2)c([N+](=O)[O-])c2nonc12,-7.8,-3.2,-2.6,-4.0,-25.4,12.2
C/C(=N/NC(=O)c1ccc2nc[nH]c2c1)c1cccs1,-13.7,-118.3,51.9*,-48.9,8.4,-14.0
C#CC(=O)N(c1cccc(OC)c1)C(C(=O)NC1CCCC1)c1cccs1 (centres undefined),27.9,106.4*,96.2*,106.6*,54.7*,99.6*
Cc1cccc(OCC(=O)NC(=S)N2CCCc3ccccc32)c1,39.5,-68.2,9.1,-10.0,56.3*,9.5
CC(C)(C)c1ccc(S(=O)(=O)N2CCN(CC(=O)NC(=O)NC3CCCCC3)CC2)cc1,19.2,7.4,-4.7,1.9,-9.0,21.4
CSc1ccccc1-c1nnc(-c2ccc(Cl)cc2Cl)o1,-96.0,-281.4,-30.9,-72.7,-48.7,-59.1
COCCCN=C1NN=C(c2cc(C)n(-c3ccccc3F)c2C)CS1,5.7,-2.1,32.6,25.6,58.5*,39.2
Cc1ccc(Nc2nc(-c3ccccc3)cs2)nc1,35.0,-141.6,-59.1,-0.6,74.7*,14.3
CCOc1ccccc1N(C(=O)c1snc(C(N)=O)c1N)C(C(=O)NCc1ccccc1)c1ccc(O)cc1 (centres undefined),0.7,30.4,37.6,20.9,85.5*,19.6
Cc1ccc(C(=O)N2CCc3ccccc32)cc1C,-41.4,-186.1,-15.8,-50.0,-23.3,-37.3
